# A selection: hits, their analogues and other compounds. The true share with any hit is near 12%.
# HP1b binding inh: inhibitors of HP1-beta chromodomain binding to methylated histone tails | P83916 | Potency, µM (titrated, usually from 114 µM), usual class: inhibitors | AlphaScreen HP1-beta / biotin-H3K9me3 peptide binding | actives 0.56% (n = 390,000) | AID 540317; further: nearly all actives have a fitted effect of over 70% in size
#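 HP1-beta protein (50 nM final) preincubated 30 min at room temperature with biotinylated H3(1-18)K9me3 peptide (50 nM) in PBS pH 7.4, 0.01% Tween-20, then compound added for 30 min. AlphaScreen streptavidin donor/nickel chelate acceptor beads (10 ug/mL final), 30 min dark, luminescence read.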
# Sfp PPTase inh: Sfp phosphopantetheinyl transferase inhibition. Potency, µM, usual class: inhibitors. Biochemical Sfp PPTase activity, qHTS. actives 3.5% (n = 310,000);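 further: the enzyme is Sfp with the accession as filed and its product quenches rhodamine fluorescence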
#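 After 15 min at room temperature with compound, 15 nM Sfp received 5 uM rhodamine-CoA plus 12.5 uM BHQ-2-ybbR (50 mM Hepes pH 7.6, 10 mM MgCl2). Rate came from the fluorescence difference over 30 min, ex 525/em 598 nm.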
# JMJD2A Tudor: inhibitors of human JMJD2A Tudor domain | O75164 | AlphaScreen JMJD2A-Tudor / H3K4me3 peptide binding | Potency, µM (series often up to 114 µM), most hits filed as inhibitors | actives 4.4% (n = 390,000) | AID 504339; further: nearly all actives have a fitted effect of over 50% in size
# BAZ2B block: BAZ2B (human) inhibition | Q9UIF8 | actives 4.4% (n = 360,000) | Potency, µM (titrated, usually from 114 µM), usual class: inhibitors | AlphaScreen BAZ2B-H3K14Ac peptide displacement; further: nearly all actives have a fitted effect of over 60% in size
#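 Complex of BAZ2B and biotin-H3K14Ac (50 nM apiece) forms over 30 min at RT, then faces library compounds up to 110 uM for another 30 min; AlphaScreen beads added, 20 min dark incubation, luminescence read.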
# G9a inh: G9a (human) methyltransferase inhibition | actives 8.8% (n = 350,000) | G9a H3K9 monomethylation, AlphaScreen, 2 h | AID 504332 | Potency, µM (doses to about 102 µM), most hits filed as inhibitors | Q96KQ7; further: nearly all actives have a fitted effect of over 75% in size
#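 Methyltransferase reactions run at room temperature for 2 h (20 nM enzyme, 500 nM biotin-H3K9 peptide, 20 uM SAM) after a 15 min compound preincubation; product detected by AlphaScreen beads and anti-H3K9me1 antibody.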
# L3MBTL1 block: inhibitors of human L3MBTL1. Q9Y468. actives 0.66% (n = 230,000). AlphaScreen L3MBTL1–H3K9me1 peptide binding. Potency, µM (titrated, usually from 57.1 µM), usual class: inhibitors; further: nearly all actives have a fitted effect of over 60% in size
# Target sequence (Q9Y468 whole entry, looked up): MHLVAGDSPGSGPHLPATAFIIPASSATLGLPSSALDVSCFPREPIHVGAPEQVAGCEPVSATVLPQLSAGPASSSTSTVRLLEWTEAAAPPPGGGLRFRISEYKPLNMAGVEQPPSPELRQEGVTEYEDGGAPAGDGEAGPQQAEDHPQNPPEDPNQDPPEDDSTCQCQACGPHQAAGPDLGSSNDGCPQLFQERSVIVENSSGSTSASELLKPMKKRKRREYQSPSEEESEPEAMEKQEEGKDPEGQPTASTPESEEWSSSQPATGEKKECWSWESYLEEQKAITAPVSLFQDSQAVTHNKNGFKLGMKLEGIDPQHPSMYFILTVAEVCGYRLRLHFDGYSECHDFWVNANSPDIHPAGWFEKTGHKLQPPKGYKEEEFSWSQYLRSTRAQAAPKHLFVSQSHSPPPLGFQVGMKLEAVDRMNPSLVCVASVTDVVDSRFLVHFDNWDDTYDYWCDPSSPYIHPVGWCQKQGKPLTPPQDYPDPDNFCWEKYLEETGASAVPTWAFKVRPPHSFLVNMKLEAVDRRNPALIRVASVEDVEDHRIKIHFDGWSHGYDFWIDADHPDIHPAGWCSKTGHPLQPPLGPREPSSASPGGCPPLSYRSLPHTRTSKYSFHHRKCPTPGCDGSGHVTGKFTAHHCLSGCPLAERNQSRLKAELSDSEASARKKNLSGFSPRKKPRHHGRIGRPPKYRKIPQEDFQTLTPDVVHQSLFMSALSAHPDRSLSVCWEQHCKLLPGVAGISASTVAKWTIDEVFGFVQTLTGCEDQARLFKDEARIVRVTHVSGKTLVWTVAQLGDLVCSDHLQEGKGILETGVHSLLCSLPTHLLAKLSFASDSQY
#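 Displacement of a biotinylated histone H3(1-15) peptide monomethylated at Lys9 (75 nM) from L3MBTL1 (50 nM) was measured by AlphaScreen after a 30 min room-temperature compound incubation; cefsulodin titration served as intraplate control.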
# A number is an active result; . = inactive; ? = inconclusive; / = not tested or not shown; [ ] = another dose, or the depositor's remark. The call rests on the fitted dose curve; in most records, active means well fitted curve in the direction sought with a large enough effect; inconclusive means small, poorly fitted or top-dose-only effect, or another doubt; inactive means no such curve, though single readings can be large; an effect the other way counts as inactive or inconclusive.
SMILES,HP1b binding inh,Sfp PPTase inh,JMJD2A Tudor,BAZ2B block,G9a inh,L3MBTL1 block
O=[N+]([O-])c1ccccc1CN1CCN(S(=O)(=O)Cc2ccccc2)CC1,?,?,0.79µM,45µM,/,/
CCC(C)C1=CC(=Nc2c(C)n(C)n(-c3ccccc3)c2=O)C=C(C(C)CC)C1=O (stereo not drawn),.,.,?,3.5µM,?,.
CCOc1ncccc1C(=O)OCC(=O)c1ccc[nH]1,.,.,.,.,.,.
O=c1[nH]c2ccc(NCc3ccc(-c4ccc(F)cc4)o3)cc2[nH]1,.,/,.,.,.,/
COc1ccc(C2C=C(c3ccc(C)cc3)Nc3ncnn32)cc1 (stereo not drawn),.,?,.,?,?,.
CCN(CC)S(=O)(=O)c1ccc2c(c1)c(=O)c(C(=O)N1CCN(c3cc(C)ccc3C)CC1)cn2C,.,/,.,/,.,/
O=C(Cn1nc2c(cc1=O)CCCC2)NCc1ccccc1,.,/,.,.,.,/
C=CCNc1nc(Nc2ccc([N+](=O)[O-])cc2)nc(N2CCCC2)n1,.,.,?,.,.,/
CCN(CC)c1ccc(CN2CCC(C(=O)NCc3ccc(C)cc3)CC2)cc1,?,.,20µM,.,/,.
CCn1c(/C=C/N(C(C)=O)c2ccccc2)[n+](CC)c2ccc(Cl)cc21,.,.,.,?,79µM,.
CCc1cccc(NC(=O)CCSCCC(=O)Nc2cccc(CC)c2)c1,.,.,.,.,50µM,/
COc1ccc(C2=Nc3cccc4cccc(c34)N2)cc1,.,.,.,.,?,.
COc1cccc2c1-c1c(O)cccc1C2=O,.,.,.,.,.,.
Cc1cnc(NC(=O)CSc2nnc(COc3ccccc3)o2)s1,.,.,.,.,.,.
COc1ccc(CC(=O)OCC(=O)Nc2ccc(N3CCOCC3)cc2)cc1,.,.,.,.,50µM,.
Cc1cccc(NC(=S)N(CCCN2CCCC2)Cc2cccn2Cc2ccc(Cl)cc2)c1,.,.,?,?,44.7µM,/
COCCNC(=O)Cn1cc(C(=S)N2CCCCC2)c2ccccc21,.,.,.,?,/,.
O=C(/C=C/c1ccc([N+](=O)[O-])cc1)/C=C/c1ccco1,/,50µM,/,28µM,10µM,/
Oc1c(Br)cc(Br)cc1/C=N/NC(=S)N[C@H]1CC2C=CC1C2 (stereo partly drawn),.,.,40µM,.,/,.
CCOc1ccccc1N1CCN(Cc2ccco2)CC1,?,.,3.55µM,50.1µM,.[12.7 µM],/
Cc1cccn2c(=O)c3cc(C(N)=S)c(=N)n(CCCN4CCOCC4)c3nc12,.,.,.,.,44.7µM,/
CCOC(=O)c1cccc(NC(=O)CSc2cc(=O)n(C)c3ccccc23)c1,.,/,.,/,.,/
S=C(NCCCN(Cc1ccc(Cl)cc1)c1ccc(Br)cn1)NCc1ccc2nc[nH]c2c1,.,/,50.1µM,/,/,/
Cc1ncc(N=Nc2ccccc2)c(-c2ccccc2)n1,31.6µM,.,39.8µM,14.1µM,?,?
COc1cc(NC(=S)Nc2ccc(Br)cc2Cl)c(OC)cc1Cl,?,50.1µM,.,.,.,.
SMILES,HP1b binding inh,Sfp PPTase inh,JMJD2A Tudor,BAZ2B block,G9a inh,L3MBTL1 block
CCC(=O)OCCCNc1nc(-c2ccc(Cl)cc2)nc2ccccc12,.,/,.,.,.,/
COc1ccccc1OCC(=O)N(Cc1ccc(N(C)C)cc1)CC1CCCO1 (stereo not drawn),.,/,?,?,?,/
C1CCN=C(Nc2nn[nH]n2)CC1,.,.,7.94µM,79.4µM,?,/
Nc1ncnc2n[nH]c(Nc3ccc(F)cc3)c12,/,.,/,/,.,/
NS(=O)(=O)c1cc(C(=O)NC2CCSc3ccccc32)ccc1Cl (stereo not drawn),2.2µM,.,0.79µM,?,1.6µM,/
O=C(Nc1ccc(O)c(-c2nc3ccccc3s2)c1)c1cccs1,.,?,.,.,.,.
CC(C)c1ccc(NC(=S)Nc2cccc3ccccc23)cc1,.,.,?,?,?,/
COc1cccc(C(=O)NN2C(=O)C3C4C=CC(O4)C3C2=O)c1 (stereo not drawn),.,?,.,.,?,/
O=C(CN1CCN(c2ncccn2)CC1)NCCC1=CCCCC1,?,?,3.2µM,50µM,?,.
CS(=O)(=O)Oc1ccc2c(c1)O/C(=C\c1cccnc1)C2=O,.,.,.,.,/,.
CC1=C([N+](=O)[O-])C(c2ccccc2)C2=C(N1)c1ccccc1C2=O (stereo not drawn),?,?,25µM,35µM,10µM,/
COc1ccc(NC(=O)CSc2ccc(-c3ccco3)nn2)cc1,.,31.6µM,.,.,/,/
N#Cc1ccccc1NC(=S)NC(=O)C1CCC1,.,.,.,.,70.8µM,/
Cc1cc(-c2nc(C)c(C(=O)NNS(=O)(=O)c3ccc(Cl)cc3Cl)s2)no1,.,.,?,.,39.8µM,.
CN(C)c1ccc(/C(=N\O)c2ccccc2)cc1,.,.,50.1µM,.,14.1µM,.
COc1cc(C(C[N+](=O)[O-])c2c(C)cc3ccccn23)ccc1O (stereo not drawn),?,?,?,28µM,32µM,/
COc1ccc(S(=O)(=O)Nc2cccnc2)c(C)c1C,.,.,.,.,.,.
CCN(CCCNC(=O)Cn1ncc2c([nH]c3ccc(C)cc32)c1=O)c1cccc(C)c1,.,.,.,.,.,/
COc1ccc(NC(=O)c2oc3ccccc3c2NC(=O)c2ccco2)c(OC)c1,.,25.1µM,.,.,.[2.33 µM],.
COc1ccc(C(=O)NNc2ccccc2)cc1,.,.,.,?,8.91µM,.
CCOC(=O)CC(=O)Nc1ccccc1C(=O)O,.,.,.,.,?,.
CCc1cccc(C)c1NC(=O)c1cc(S(=O)(=O)N2CCCCCC2)cn1C,.,/,.,.,.,/
COc1ccc(-c2csc(NC(=O)c3cc(C)oc3C)n2)cc1OC,.,.,?,35.5µM,50.1µM,/
COc1cc(CN2CC(=O)N(c3cccc(Cl)c3C)C2=S)cc(OC)c1OC,.,.,.,.,.[2.33 µM],/
CCOC(=O)C1CCCCN1Cc1cccc(F)c1 (stereo not drawn),?,.,22µM,50µM,3.5µM,/
Cc1ccc(O)c(N)c1,.,/,.,.,.[0.501 µM],.
CCN(CC)CCNCc1cc(Cl)c(OCC(=O)Nc2ccccc2)c(OC)c1,.,.,.,.,45µM,.
CCOC(=O)c1ccccc1NS(=O)(=O)c1c(-c2ccc(C)cc2)csc1C(=O)OC,.,/,.,.,.,/
CN(C1=C(NC(=O)c2ccccc2)C(=O)c2ccccc2C1=O)C1CCS(=O)(=O)C1 (stereo not drawn),.,20µM,?,50µM,?,.

# High-throughput results from PubChem BioAssay.
